Common to all, as to conditions: mRNA level, 48 h; actives raise or lower the signal
Read-out in test [1]: Glutamate-cysteine ligase catalytic (GCLC), GCLC (gene 2729)
Description: LTEA_HepaRG_GCLC: Life Technologies and Expression Analysis (LTEA) Assay for Glutamate-cysteine ligase catalytic (GCLC) using HepaRG (AID 2283498). The method in brief:
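HepaRG, 48 h exposure, 8-pt half-log series from 100 uM, 0.5% DMSO vehicle; TaqMan qRT-PCR for GCLC mRNA, housekeeping-normalized; bidirectional curve fit vs DMSO baseline.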

Read-out in test [2]: growth arrest and DNA damage 45 (GADD45G), GADD45G (gene 10912)
Description: LTEA_HepaRG_GADD45G: Life Technologies and Expression Analysis (LTEA) Assay for growth arrest and DNA damage 45 (GADD45G) using HepaRG (AID 2283499). The method in brief:
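Differentiated human HepaRG cells, 48 h post-plating, exposed 48 h in serum-free induction medium to 8 half-log concentrations (top 100 uM, 0.5% DMSO) in duplicate. GADD45G mRNA measured by Fluidigm TaqMan qRT-PCR, normalized to ACTB, GAPDH, POLR2A; bidirectional fit versus DMSO.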

Read-out in test [3]: Glutamate-cysteine ligase regulatory (GCLM), GCLM (gene 2730)
Briefly: LTEA_HepaRG_GCLM: Life Technologies and Expression Analysis (LTEA) Assay for Glutamate-cysteine ligase regulatory (GCLM) using HepaRG (AID 2283500). The method in brief:
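Endpoint is GCLM transcript level by qRT-PCR, normalized to three housekeeping genes, after 48 h chemical exposure of human HepaRG cells (0.5% DMSO vehicle, top 100 uM, half-log dilutions). Fitting was bidirectional relative to DMSO.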

Read-out in test [4]: Glutathione S-transferase M3 (GSTM3), GSTM3 (gene 2947)
Briefly: LTEA_HepaRG_GSTM3: Life Technologies and Expression Analysis (LTEA) Assay for Glutathione S-transferase M3 (GSTM3) using HepaRG (AID 2283501). The method in brief:
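Differentiated human HepaRG cells were exposed in duplicate for 48 h in serum-free induction medium, 8 points from 100 uM top in half-log steps, 0.5% DMSO. GSTM3 mRNA was measured by TaqMan qRT-PCR, normalized to ACTB, GAPDH and POLR2A; bidirectional fit versus DMSO.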

Read-out in test [5]: Heat shock 70 kDa protein 1 (HSPA1A), gene 3303
Briefly: LTEA_HepaRG_HSPA1A: Life Technologies and Expression Analysis (LTEA) Assay for Heat shock 70 kDa protein 1 (HSPA1A) using HepaRG (AID 2283502). The method in brief: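 Cells were plated and cultured for 48 h, then switched to serum-free induction medium. Chemicals were added at eight half-log concentrations up to 100 uM for 48 h. RNA was then isolated and HSPA1A measured by qRT-PCR with bidirectional curve fitting against DMSO.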

Read-out in test [6]: Hypoxia-inducible factor 1-alpha (Homo sapiens) (UniProt Q16665)
Briefly: LTEA_HepaRG_HIF1A: Life Technologies and Expression Analysis (LTEA) Assay for Hypoxia-inducible factor 1 (HIF1A) Trancription factor using HepaRG (AID 2283503). The gist of the method: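 HIF1A transcript level read by qRT-PCR (ACTB, GAPDH, POLR2A normalization) after 48 h chemical exposure of HepaRG cultures. Eight half-log concentrations, top 100 uM, 0.5% DMSO vehicle, duplicates; bidirectional curve fit against DMSO baseline.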

Read-out in test [7]: 3-Hydroxy-3-Methylglutaryl-CoA Synthase 2 (HMGCS2), HMGCS2 (gene 3158)
Briefly: LTEA_HepaRG_HMGCS2: Life Technologies and Expression Analysis (LTEA) Assay for 3-Hydroxy-3-Methylglutaryl-CoA Synthase 2 (HMGCS2) using HepaRG (AID 2283504). The method in brief: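 Human HepaRG cells in serum-free induction medium were exposed in duplicate for 48 h to 8-point half-log series from 100 uM top in 0.5% DMSO. HMGCS2 mRNA measured by TaqMan qRT-PCR, normalised to ACTB, GAPDH, POLR2A; bidirectional fit versus DMSO.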

Read-out in test [8]: HGF (gene 3082)
Briefly: LTEA_HepaRG_HGF: Life Technologies and Expression Analysis (LTEA) Assay for Hepatocyte Growth Facto (HGF) using HepaRG (AID 2283505). The method in brief:
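Differentiated HepaRG cells in serum-free induction medium exposed 48 h in duplicate, 8 half-log concentrations from 100 uM in 0.5% DMSO. HGF mRNA by qRT-PCR, normalised to ACTB, GAPDH, POLR2A; bidirectional fitting.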

Read-out in test [9]: Insulin Like Growth Factor 1 (IGF1), IGF1 (gene 3479)
Description: LTEA_HepaRG_IGF1: Life Technologies and Expression Analysis (LTEA) Assay for Insulin Like Growth Factor 1 (IGF1) using HepaRG (AID 2283506). The gist of the method: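 Cells are thawed, plated and cultured 48 h, then exposed in duplicate to chemical (highest 100 uM, half-log steps, 0.5% DMSO) for another 48 h. Total RNA is analysed by Fluidigm qRT-PCR for IGF1 expression relative to vehicle.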

Read-out in test [10]: Intercellular Adhesion Molecule 1 (ICAM1), ICAM1 (gene 3383)
Briefly: LTEA_HepaRG_ICAM1: Life Technologies and Expression Analysis (LTEA) Assay for Intercellular Adhesion Molecule 1 (ICAM1) using HepaRG (AID 2283507). The method in brief: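 Differentiated human HepaRG cells in serum-free induction medium exposed 48 h in duplicate to 8 half-log concentrations (top 100 uM, 0.5% DMSO). ICAM1 mRNA quantified by TaqMan qRT-PCR, normalized to ACTB, GAPDH and POLR2A; bidirectional fitting versus DMSO.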

Read-out in test [11]: Insulin-like growth factor-binding protein 1 (IGFBP1), IGFBP1 (gene 3484)
Briefly: LTEA_HepaRG_IGFBP1: Life Technologies and Expression Analysis (LTEA) Assay for Insulin-like growth factor-binding protein 1 (IGFBP1) using HepaRG (AID 2283508). The gist of the method: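 HepaRG cells, plated 48 h then switched to serum-free induction medium, exposed in duplicate for 48 h to 8-point half-log series from 100 uM in 0.5% DMSO. mRNA measured by qRT-PCR, normalized to ACTB/GAPDH/POLR2A; bidirectional fit versus DMSO.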

Read-out in test [12]: Interleukin 6 (IL6), IL6 (gene 3569)
Description: LTEA_HepaRG_IL6: Life Technologies and Expression Analysis (LTEA) Assay for Interleukin 6 (IL6) using HepaRG (AID 2283509). The method in brief:
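qRT-PCR read-out of IL6 transcript, normalized to three housekeeping genes, after 48 h chemical exposure of HepaRG cells; 8-point half-log series, top 100 uM, 0.5% DMSO vehicle. Bidirectional curve fitting against DMSO baseline.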

Read-out in test [13]: Interleukin 6 Receptor (IL6R), IL6R (gene 3570)
Briefly: LTEA_HepaRG_IL6R: Life Technologies and Expression Analysis (LTEA) Assay for Interleukin 6 Receptor (IL6R) using HepaRG (AID 2283510).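 As to AC50: TaqMan qRT-PCR signal normalized to ACTB GAPDH and POLR2A housekeeping genes.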 The gist of the method: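 Cells were thawed, plated and cultured 48 h, then medium was changed to serum-free induction medium. Chemicals were added in duplicate (100 uM top, half-log steps, 0.5% DMSO) for 48 h. Lysates were analyzed by qRT-PCR for IL6R expression.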

Read-out in test [14]: Potassium channel subfamily K member 1 (KCNK1), KCNK1 (gene 3775)
Description: LTEA_HepaRG_KCNK1: Life Technologies and Expression Analysis (LTEA) Assay for Potassium channel subfamily K member 1 (KCNK1) using HepaRG (AID 2283511). The gist of the method:
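HepaRG, 48 h exposure, 8-pt half-log series top 100 uM, 0.5% DMSO vehicle, duplicates. Readout: KCNK1 transcript by qRT-PCR (Fluidigm array), housekeeping-normalized; bidirectional curve fit relative to DMSO baseline.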

Read-out in test [15]: Keratin 19 (KRT19), KRT19 (gene 3880)
Description: LTEA_HepaRG_KRT19: Life Technologies and Expression Analysis (LTEA) Assay for Keratin 19 (KRT19) using HepaRG (AID 2283512). The method in brief: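 Differentiated HepaRG cells in serum-free induction medium, exposed 48 h in duplicate to 8 half-log concentrations up to 100 uM in 0.5% DMSO. KRT19 mRNA by qRT-PCR, normalized to ACTB, GAPDH, POLR2A; bidirectional fit vs DMSO.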

Read-out in test [16]: JUN Transcription Factor, JUN (gene 3725)
Briefly: LTEA_HepaRG_JUN: Life Technologies and Expression Analysis (LTEA) Assay for JUN Transcription Factor using HepaRG (AID 2283513). The gist of the method:
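Read-out is JUN transcript level by TaqMan qRT-PCR, normalized to ACTB, GAPDH and POLR2A, after 48 h chemical treatment of HepaRG cells. Concentration-response spanned eight half-log points up to 100 uM in 0.5% DMSO.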

Read-out in test [17]: Lipase C (LIPC), LIPC (gene 3990)
Description: LTEA_HepaRG_LIPC: Life Technologies and Expression Analysis (LTEA) Assay for Lipase C (LIPC) using HepaRG (AID 2283514). The method in brief: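 HepaRG, 48 h exposure, 8-pt half-log series from 100 uM in 0.5% DMSO, duplicates. Readout: LIPC mRNA by Fluidigm qRT-PCR, housekeeping-normalized (ACTB/GAPDH/POLR2A). Gain or loss fitted bidirectionally against DMSO baseline.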

Read-out in test [18]: Lipoprotein lipase (LPL), LPL (gene 4023)
Description: LTEA_HepaRG_LPL: Life Technologies and Expression Analysis (LTEA) Assay for Lipoprotein lipase (LPL) using HepaRG (AID 2283515). The method in brief: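 HepaRG, 48 h exposure, 8-pt half-log dilutions from 100 uM, 0.5% DMSO vehicle, duplicates; qRT-PCR (Fluidigm array) of LPL mRNA vs housekeeping genes; bidirectional curve fit relative to DMSO baseline.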

Read-out in test [19]: MicroRNA 122 (MIR122), gene 406906
Description: LTEA_HepaRG_MIR122: Life Technologies and Expression Analysis (LTEA) Assay for MicroRNA 122 (MIR122) using HepaRG (AID 2283516). Also: the transcript read is the microRNA miR-122. The method in brief: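 Human liver HepaRG cultures receive test chemicals for 48 h at eight half-log concentrations from 100 uM. Expression is quantified by qRT-PCR with ACTB/GAPDH/POLR2A normalization and fitted bidirectionally against 0.5% DMSO.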

Read-out in test [20]: matrix metalloproteinase-10 (MMP10), MMP10 (gene 4319)
Briefly: LTEA_HepaRG_MMP10: Life Technologies and Expression Analysis (LTEA) Assay for matrix metalloproteinase-10 (MMP10) using HepaRG (AID 2283517). The method in brief: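 Transcript levels come from Fluidigm qRT-PCR normalized to three housekeeping genes, with curves fitted bidirectionally against 0.5% DMSO. Human HepaRG cells were dosed for 48 hours at concentrations up to 100 uM.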

Consider 3 compounds from PubChem BioAssay (EPA / NIEHS).

The source made the active and inactive calls. The calls were made as follows: active = hit-call score of the fitted dose curve at least 0.9, where 1 is the maximum; inactive = score below 0.9.

The term AC50 denotes the midpoint of the concentration-response curve, whichever way the signal moves.

Chain of Hypoxia-inducible factor 1-alpha (Homo sapiens) (Q16665 whole entry, looked up): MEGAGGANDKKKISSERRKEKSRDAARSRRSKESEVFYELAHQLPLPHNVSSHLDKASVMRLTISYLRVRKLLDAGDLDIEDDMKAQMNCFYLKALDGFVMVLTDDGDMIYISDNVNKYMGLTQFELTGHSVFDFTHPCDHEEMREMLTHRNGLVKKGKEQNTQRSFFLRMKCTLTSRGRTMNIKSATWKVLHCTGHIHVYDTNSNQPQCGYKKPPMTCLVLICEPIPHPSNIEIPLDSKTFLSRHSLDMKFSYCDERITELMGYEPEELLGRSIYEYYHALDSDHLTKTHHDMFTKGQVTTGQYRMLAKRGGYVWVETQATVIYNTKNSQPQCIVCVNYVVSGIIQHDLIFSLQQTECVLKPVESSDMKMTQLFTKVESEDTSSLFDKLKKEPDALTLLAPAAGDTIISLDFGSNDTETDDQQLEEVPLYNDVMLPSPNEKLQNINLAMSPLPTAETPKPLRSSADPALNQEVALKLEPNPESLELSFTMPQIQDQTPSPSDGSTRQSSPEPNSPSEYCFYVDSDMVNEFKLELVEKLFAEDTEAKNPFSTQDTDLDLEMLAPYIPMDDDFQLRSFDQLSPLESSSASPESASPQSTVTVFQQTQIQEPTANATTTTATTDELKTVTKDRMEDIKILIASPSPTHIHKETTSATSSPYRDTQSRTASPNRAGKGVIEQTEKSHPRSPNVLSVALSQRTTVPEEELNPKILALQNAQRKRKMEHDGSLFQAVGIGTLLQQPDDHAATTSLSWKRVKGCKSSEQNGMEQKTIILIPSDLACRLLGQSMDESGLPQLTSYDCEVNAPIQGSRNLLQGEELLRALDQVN

For `O=C(Oc1ccccc1)c1cccc(C(=O)Oc2ccccc2)c1`, the call in test [1], in [2], in [3], in test [4], in test [5] and in test [6] was inactive. Besides, the call in test [7], in test [8], in test [9], in test [10], in [11] and in test [12] was inactive. Also, the call in test [13], in test [14], in test [15], in test [16], in test [17] and in test [18] was inactive. Also, the call in [19] and in test [20] was inactive.

Take `CC(C)COC(=O)CCCCC(=O)OCC(C)C`: the compound was classed as inactive in [1], in [2], in [3], in test [4], in test [5] and in [6]. For the same compound, the call in test [7], in test [8], in [9], in [10], in test [11] and in test [12] was inactive. Besides, the compound was called inactive in test [13], in test [14], in [15], in [16], in test [17] and in test [18]. Further, the call in test [19] and in [20] was inactive.

With `CS(=O)(=O)c1ccc([C@@H](C[C@H]2CCC(=O)C2)C(=O)Nc2cnccn2)cc1Cl`, the AC50 in [1] was 1010 nM (active); in test [3] it was 1810 nM (active); in test [4], 17600 nM (active); in test [5] it was 13400 nM (active); in [8], 1710 nM (active); in test [9] it was 1240 nM (active). Besides, the AC50 in test [10] was 1480 nM (active); in test [11], 2290 nM (active); in test [13], 16800 nM (active); in [14] it was 1400 nM (active); in [16] it was 1430 nM (active); in [17], 1080 nM (active). The values for the AC50 in test [18] and in test [19] were 934 nM (active) and 1410 nM (active), respectively. The compound was called inactive in test [2], in test [6], in test [7], in [12], in test [15] and in test [20].
